The text below walks through data of PubChem BioAssay.

Structures are written as SMILES. Calls of active or inactive are those of the source. Unless noted, no rule for the calls is given here.

For assay [1], the system named is Wnt5a (protein binding on small-molecule microarray). The assay is described as follows: Wnt5a binders on small-molecule microarray, primary screen, biophysical, 635/667 nm fluorescence (AID 1142).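 Also: fluorescence read at 667 nm with signal to noise per printed feature.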 Conditions: 635 nm fluorescence, higher = more signal.
A short description of assay [2]: cell viability in Huh7 cells, primary screen, cytotoxicity control for HCV replication inhibitor project, CellTiter-Glo luminescence, basal, 48 h (AID 1143).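 Also: Huh7 hepatoma cells carrying a hepatitis C replication reporter with no stimulus; test concentration not given here.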 Particulars: Huh7 HCV replicon, higher = more signal, called active from +8 up or from −8 down. On the technique in general: ATP-based viability assays read luminescence as a measure of living cells.
Assay [3] can be described thus: P. aeruginosa biofilm formation inhibitors, primary screen, PAO1 strain, BacTiter-Glo luminescence, LB-PBS (AID 1144). Conditions: 12 h, higher = more signal.
Assay [4] can be described thus: CREB reporter modulators without forskolin, primary screen, cell-based, PC12, CRE-LacZ reporter, unstimulated (AID 1145). Conditions: no forskolin, luminescence, 4.5 h, higher = more signal, called active from +8 up or from −8 down.
A short description of assay [5]: CREB reporter modulators under forskolin, primary screen, cell-based, PC12, CRE-LacZ reporter, forskolin-stimulated (AID 1146).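 Also: PC12 cells with 6xCRE LacZ reporter stimulated by forskolin 10 µM; beta-galactosidase reporter signal reflecting CREB driven transcription.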 Particulars: luminescence, 4.5 h, higher = more signal, called active from +8 up or from −8 down.
Assay [6] concerns the target Streptavidin (Streptomyces avidinii) (UniProt P22629). As to the kind of experiment: streptavidin binders on small-molecule microarray, primary screen, artefact control for SMM compound annotation, biophysical, 635/667 nm fluorescence (AID 1147).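 Also: signal reflects streptavidin binding to arrayed compounds as a control protein.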 Conditions: streptavidin binding, higher = more signal.
The nature of assay [7]: small-molecule binders of probe aInhba, primary screen, biochemical, small-molecule microarray, 635/667 nm fluorescence (AID 1148).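 Also: score merges 667nm spot fluorescence with signal-to-noise for antibody binding to printed compounds.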 Conditions: higher = more signal.
In assay [8] the target is Torsin-1A (Homo sapiens) (UniProt O14656). As to the kind of experiment: torsin A binders from cell lysate, primary screen, small-molecule microarray, wild-type, 635/667 nm (AID 1149). Particulars: COS7 hTOR1A-WT lysate, 635 nm fluorescence, higher = more signal.
The target is the same in assay [9]. As to the kind of experiment: small-molecule binders of mutant TOR1A in lysate, primary screen, cell lysate, small-molecule microarray, COS7 lysate, 635/667 nm fluorescence (AID 1150).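 Also: score pools 667 nm emission and signal to noise measuring lysate protein binding.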 Particulars: COS7 hTOR1A mutant lysate, 635 nm fluorescence, higher = more signal.
Assay [10] concerns Sonic hedgehog protein (Shh). As to the kind of experiment: small-molecule binders of Shh protein, primary screen, biochemical, small-molecule microarray, 635/667 nm fluorescence (AID 1151).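 Also: Shh protein binding to compounds spotted on small-molecule microarray slides; score combines spot fluorescence intensity with signal-to-noise across triplicate slides.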 Particulars: small-molecule microarray binding, 635 nm fluorescence; higher = more signal.
Assay [11] can be described thus: E. coli DRC41 culture turbidity changes, primary screen, E. coli filamentation inducer project, strain DRC41, OD650, 48 h (AID 1152).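 Also: E. coli MC1000 strain DRC41 lacking acrAB efflux pump and sulA.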 Conditions: E. coli DRC41 (acrAB sulA), higher = more signal, called active from +8 up or from −8 down.
The nature of assay [12]: small-molecule binders of probe aLefty1, primary screen, biochemical, small-molecule microarray, 635/667 nm fluorescence (AID 1153).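 Also: score merges spot fluorescence with signal-to-noise ratio from the scanned slide images.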 Particulars: higher = more signal.
The nature of assay [13]: PSAC antagonists in infected red cells, primary screen, cell-based, P. falciparum Indochina, OD700, 1 h (AID 1154). Conditions: P. falciparum Indochina infected RBC osmotic lysis, higher = more signal, called active from +8 up or from −8 down.
A short description of assay [14]: PSAC antagonists in infected red cells, primary screen, cell-based, P. falciparum Indochina, OD700, 2 h (AID 1155).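 Also: lysis reports solute entry through the parasite surface anion channel PSAC; channel blockers reduce lysis of infected cells.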 Particulars: P. falciparum Indochina infected erythrocytes, osmotic lysis OD700; higher = more signal, called active from +8 up or from −8 down.
Assay [15] in a line: osmotic lysis modulators in infected erythrocytes, primary screen, PSAC antagonist project, cell-based, P. falciparum Indochina, OD700, 3 h (AID 1156). Conditions: higher = more signal, called active from +8 up or from −8 down.
A short description of assay [16]: PSAC antagonists in infected red cells, primary screen, cell-based, P. falciparum Indochina, OD700, 18 h (AID 1157). Particulars: P. falciparum Indochina infected erythrocytes, osmotic lysis OD700, 18 h; higher = more signal, called active from +8 up or from −8 down.
A short description of assay [17]: modulators of S6 phosphorylation in cells, primary screen, cell-based, A549, cytoblot, luminescence, serum-stimulated (AID 1158).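 Also: serum-stimulated A549 lung adenocarcinoma cells; signal is phosphorylated S6 detected by cytoblot immunostaining with HRP secondary.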 Conditions: A549 phospho-S6 cytoblot, 5 h, higher = more signal.
The target of assay [18] is NADPH oxidase 2 (Homo sapiens) (UniProt P04839). As to the kind of experiment: NOX2-dependent H2O2 signal modulators, primary screen, NOX inhibitor project, cell-based, HEK293-NOX2, PMA-stimulated, Amplex Red fluorescence (AID 1159). Also: test concentration not given here. Conditions: 45 min, higher = more signal, called active from +8 up or from −8 down.
The target in assay [19] is NADPH oxidase 4 (Homo sapiens) (UniProt Q9NPH5). The assay is described as follows: NOX4-dependent H2O2 signal modulators, primary screen, NOX inhibitor project, cell-based, HEK293-NOX4, tetracycline-induced, Amplex Red fluorescence (AID 1160). Particulars: 45 min, higher = more signal, called active from +8 up or from −8 down.
Assay [20] addresses NADPH oxidase 5 (Homo sapiens) (UniProt Q96PH1). As to the kind of experiment: NOX5-dependent H2O2 signal modulators, primary screen, NOX inhibitor project, cell-based, HEK293-NOX5, Amplex Red fluorescence (AID 1161). Conditions: HEK293-NOX5, ionomycin, 45 min, higher = more signal.

Chain of Streptavidin (Streptomyces avidinii) (P22629 whole entry, looked up): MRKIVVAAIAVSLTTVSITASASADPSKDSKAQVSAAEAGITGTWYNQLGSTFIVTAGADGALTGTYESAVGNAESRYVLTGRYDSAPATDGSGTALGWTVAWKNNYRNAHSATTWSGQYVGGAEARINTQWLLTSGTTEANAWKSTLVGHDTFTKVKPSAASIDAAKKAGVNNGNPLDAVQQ
Chain of NADPH oxidase 4 (Homo sapiens) (Q9NPH5 whole entry, looked up): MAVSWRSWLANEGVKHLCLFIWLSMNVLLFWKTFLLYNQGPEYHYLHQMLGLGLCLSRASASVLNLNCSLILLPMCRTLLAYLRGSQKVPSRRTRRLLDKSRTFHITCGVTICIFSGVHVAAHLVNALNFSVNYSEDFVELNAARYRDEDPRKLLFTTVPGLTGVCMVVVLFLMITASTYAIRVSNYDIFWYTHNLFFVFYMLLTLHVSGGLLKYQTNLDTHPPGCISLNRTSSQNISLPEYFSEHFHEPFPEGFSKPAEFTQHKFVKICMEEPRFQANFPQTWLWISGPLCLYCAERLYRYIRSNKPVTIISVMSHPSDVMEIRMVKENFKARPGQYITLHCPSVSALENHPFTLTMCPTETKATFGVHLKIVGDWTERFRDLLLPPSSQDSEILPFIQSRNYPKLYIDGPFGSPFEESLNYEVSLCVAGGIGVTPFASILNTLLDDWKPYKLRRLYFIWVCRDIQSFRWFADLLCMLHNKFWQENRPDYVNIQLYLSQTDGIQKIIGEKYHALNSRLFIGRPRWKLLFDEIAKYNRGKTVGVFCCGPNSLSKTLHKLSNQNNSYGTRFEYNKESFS
Chain of NADPH oxidase 5 (Homo sapiens) (Q96PH1 whole entry, looked up): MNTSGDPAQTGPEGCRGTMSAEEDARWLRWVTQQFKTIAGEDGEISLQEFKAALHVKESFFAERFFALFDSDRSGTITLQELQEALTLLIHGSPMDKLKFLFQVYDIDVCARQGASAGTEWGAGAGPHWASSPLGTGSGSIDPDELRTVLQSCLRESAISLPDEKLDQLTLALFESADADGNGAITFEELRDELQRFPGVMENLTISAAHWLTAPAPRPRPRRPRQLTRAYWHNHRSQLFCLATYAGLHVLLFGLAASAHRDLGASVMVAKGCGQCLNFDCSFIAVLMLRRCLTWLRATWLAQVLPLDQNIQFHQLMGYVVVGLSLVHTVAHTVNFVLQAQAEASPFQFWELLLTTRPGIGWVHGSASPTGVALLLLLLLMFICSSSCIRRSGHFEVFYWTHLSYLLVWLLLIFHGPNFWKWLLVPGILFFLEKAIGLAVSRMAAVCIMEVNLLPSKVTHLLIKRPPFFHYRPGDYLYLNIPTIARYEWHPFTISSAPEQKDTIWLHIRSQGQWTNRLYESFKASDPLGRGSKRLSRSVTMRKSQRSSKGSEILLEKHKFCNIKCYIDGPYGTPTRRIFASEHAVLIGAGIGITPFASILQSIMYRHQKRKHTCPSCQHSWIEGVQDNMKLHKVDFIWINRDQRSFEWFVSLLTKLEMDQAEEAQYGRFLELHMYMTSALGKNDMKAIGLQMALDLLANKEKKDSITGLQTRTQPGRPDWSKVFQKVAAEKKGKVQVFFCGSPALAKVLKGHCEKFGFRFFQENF
Chain of Torsin-1A (Homo sapiens) (O14656 whole entry, looked up): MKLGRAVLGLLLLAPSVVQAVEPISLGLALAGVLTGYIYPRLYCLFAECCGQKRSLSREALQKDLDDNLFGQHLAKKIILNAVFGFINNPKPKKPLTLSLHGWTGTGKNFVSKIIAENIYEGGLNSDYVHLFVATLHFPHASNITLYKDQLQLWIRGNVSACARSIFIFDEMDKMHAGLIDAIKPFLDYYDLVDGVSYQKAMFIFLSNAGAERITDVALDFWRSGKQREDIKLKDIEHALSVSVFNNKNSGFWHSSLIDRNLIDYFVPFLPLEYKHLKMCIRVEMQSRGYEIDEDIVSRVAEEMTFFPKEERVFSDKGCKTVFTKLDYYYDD
Chain of NADPH oxidase 2 (Homo sapiens) (P04839 whole entry, looked up): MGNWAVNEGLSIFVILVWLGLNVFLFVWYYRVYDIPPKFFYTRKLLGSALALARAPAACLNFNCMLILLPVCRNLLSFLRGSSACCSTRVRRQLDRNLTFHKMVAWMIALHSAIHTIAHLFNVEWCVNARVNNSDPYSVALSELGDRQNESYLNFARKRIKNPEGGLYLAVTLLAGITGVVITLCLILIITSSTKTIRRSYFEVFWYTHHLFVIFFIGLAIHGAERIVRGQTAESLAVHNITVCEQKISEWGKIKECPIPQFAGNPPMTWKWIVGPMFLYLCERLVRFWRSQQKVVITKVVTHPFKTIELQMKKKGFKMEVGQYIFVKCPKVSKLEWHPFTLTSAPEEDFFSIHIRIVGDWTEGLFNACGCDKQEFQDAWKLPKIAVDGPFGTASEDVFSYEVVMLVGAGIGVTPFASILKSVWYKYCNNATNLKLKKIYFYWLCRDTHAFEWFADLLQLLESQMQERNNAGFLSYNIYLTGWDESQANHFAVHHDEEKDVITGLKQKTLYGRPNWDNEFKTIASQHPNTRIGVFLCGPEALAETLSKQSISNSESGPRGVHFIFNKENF

In the case of `COCCOC(=O)N1C(=O)[C@@]2(c3ccccc31)[C@H](c1ccc(OCCO)cc1)N1[C@H](c3ccccc3)[C@H](c3ccccc3)OC(=O)[C@H]1[C@@H]2C(=O)N1CCc2cc(OC)c(OC)cc2C1`, the composite z-score in assay [1] is 0.349; in assay [6], 0.743; in assay [7] it was 0.505; in assay [8], 0.518; in assay [9] it was 0.153; in [10] it was 1.84. This compound also showed a composite z-score in [12] of 0.358. For the same compound, the z-score in [2] was -2.12 (inactive); in [3], -1.28 (inactive); in [4] it was 0.623 (inactive); in [5], 2.12 (inactive); in assay [11] it was 0.341 (inactive); in [13], 12.7 (active). Also, the z-score is 3.86 (inactive) in assay [14]; 1.99 (inactive) in [15]; 2.18 (inactive) in assay [16]; 0.828 in assay [17]; 1.16 (inactive) in assay [18]; 1.52 (inactive) in [19]. The compound further came in with a z-score in [20] of -0.259.
As to `C=CC[C@]1(C(N)=O)COC(c2ccc(OCCCO)cc2)=N1`, the composite z-score in [1] is 0.469; in assay [6], -0.266; in assay [7], 0.027; in assay [8], 1; in assay [9] it was 1.18; in [10] it was 0.395. This compound also had a composite z-score in assay [12] of 0.269. The z-score in assay [2] was -1.33 (inactive); in assay [3] it was -0.151 (inactive); in assay [4] it was 0.0359 (inactive); in assay [5], 0.127 (inactive); in assay [11], 1.3 (inactive); in assay [13], 3.06 (inactive). The z-score in assay [14] was 0.167 (inactive); in assay [15], 0.111 (inactive); in [16], 0.322 (inactive); in assay [17], 0.537; in [18], -2.3 (inactive); in [19] it was 0.13 (inactive). The compound also yielded a z-score in assay [20] of -0.131.
In the case of `CCCCCN1CC=CC23O[C@@H]4C=CCOC(=O)[C@@H]4[C@H]2C(=O)N(C(C)CO)[C@@H]3C1=O` (stereo not given in full), the composite z-score was -0.614 in assay [1]; -0.541 in assay [6]; -0.128 in [7]; 0.909 in assay [8]; -0.979 in assay [9]; -0.424 in [10]. The composite z-score in assay [12] is -0.103. For the same compound, the z-score in [2] is 0.463 (inactive); in assay [3] it was 0.397 (inactive); in assay [4], -0.216 (inactive); in assay [5], -0.315 (inactive); in assay [11], -0.0744 (inactive); in [13] it was 0.59 (inactive). The z-score in [14] is 0.531 (inactive); in assay [15] it was 0.136 (inactive); in assay [16], 0.0638 (inactive); in [17] it was 1.43; in [18], 0.503 (inactive); in [19], 0.306 (inactive). This compound also yielded a z-score in assay [20] of 0.938.
As to `O[C@@H](Cc1ccccc1)[C@@H](/C=C/C1CC1)NCc1cccc(Cl)c1`, the composite z-score in [1] was -1.11; in [6], -1; in [7], -0.21; in assay [8] it was -1.12; in assay [9], -0.447; in assay [10], -1. In assay [12], this compound had a composite z-score of -0.0295. In addition, the z-score in assay [2] was -3.2 (inactive); in assay [3], -0.852 (inactive); in assay [4], 4.76 (inactive); in assay [5], -0.426 (inactive); in assay [11], -1.12 (inactive); in [13], 1.27 (inactive). Also, the z-score is 1.03 (inactive) in [14]; 0.972 (inactive) in assay [15]; 0.721 (inactive) in [16]; 0.528 in [17]; -0.115 (inactive) in [18]; -0.302 (inactive) in assay [19]. Also, the z-score in [20] is -2.08.
